What is called AC50 is the concentration giving half of the maximal activity seen.

These results are taken from PubChem BioAssay (EPA / NIEHS).

Activity calls are given as the source filed them. How the source made its calls: active means hit-call score of the fitted dose curve at least 0.9, where 1 is the maximum; inactive means score below 0.9.

Read-out in experiment [1]: Urokinase-type plasminogen activator receptor (uPAR), PLAUR (gene 5329)
The experiment is described as follows: BSK_BE3C_uPAR: BioMAP Diversity Plus: BE3C Assay for Urokinase-type plasminogen activator receptor (uPAR) Biomarker Activity (AID 2283039).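 On outcome: uPAR protein level measured by ELISA on the cells; cells exposed to compound for one day before measurement.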 The conditions noted are these: primary human bronchial epithelial cells; actives raise or lower the signal. Summed up: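 ELISA readout of uPAR on human lung primary bronchial epithelial cells, 24 h post-dosing. Bidirectional curve fit relative to DMSO vehicle baseline; gain or loss of signal both scored.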

Read-out in experiment [2]: Interleukin-6 (IL6), IL6 (gene 3569)
The experiment can be described thus: BSK_CASM3C_IL6: BioMAP Diversity Plus: CASM3C Assay for Interleukin-6 (IL6) Biomarker Activity for (AID 2283040). The note with it: primary human coronary artery smooth muscle cells; actives raise or lower the signal.

Read-out in experiment [3]: Tissue plasminogen activator (tPA), PLAT (gene 5327)
The experiment can be described thus: BSK_BE3C_tPA: BioMAP Diversity Plus: BE3C Assay for Tissue plasminogen activator (tPA) Biomarker Activity (AID 2283041).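 Further: tPA level quantified by ELISA one day after compound addition.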 The conditions noted are these: primary human bronchial epithelial cells; actives raise or lower the signal. In a few lines: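 ELISA read-out of tPA on human primary bronchial epithelial cells, 24 h post-dosing; bidirectional fit vs DMSO negative control/baseline.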

Read-out in experiment [4]: Interleukin-8 (IL8), CXCL8 (gene 3576)
The experiment is described as follows: BSK_CASM3C_IL8: BioMAP Diversity Plus: CASM3C Assay for Interleukin-8 (IL8) Biomarker Activity (AID 2283042).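 Further: IL-8 protein level quantified by ELISA.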 The note with it: primary human coronary artery smooth muscle cells; actives raise or lower the signal.

Read-out in experiment [5]: Human Leukocyte Antigen - DR isotype (HLADR), HLA-DRA (gene 3122)
The experiment is described as follows: BSK_CASM3C_HLADR: BioMAP Diversity Plus: CASM3C Assay for Human Leukocyte Antigen - DR isotype (HLADR) Biomarker Activity (AID 2283043).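 Further: cell-surface HLA-DR protein level quantified by ELISA.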 The note with it: primary human coronary artery smooth muscle cells; actives raise or lower the signal.

Read-out in experiment [6]: Macrophage colony-stimulating factor (MCSF), CSF1 (gene 1435)
The experiment can be described thus: BSK_CASM3C_MCSF: BioMAP Diversity Plus: CASM3C Assay for Macrophage colony-stimulating factor (MCSF) Biomarker Activity (AID 2283044).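 Further: M-CSF protein amount quantified by ELISA after 24 h exposure.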 The conditions noted are these: primary human coronary artery smooth muscle cells; actives raise or lower the signal.

Read-out in experiment [7]: Low-density lipoprotein receptor (LDLR), LDLR (gene 3949)
The experiment can be described thus: BSK_CASM3C_LDLR: BioMAP Diversity Plus: CASM3C Assay for Low-density lipoprotein receptor (LDLR) Biomarker Activity (AID 2283045).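 Further: LDLR protein level on the cell surface quantified by ELISA.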 The conditions noted are these: primary human coronary artery smooth muscle cells; actives raise or lower the signal.

Read-out in experiment [8]: Monocyte Chemoattractant Protein-1 (MCP1), CCL2 (gene 6347)
The experiment can be described thus: BSK_CASM3C_MCP1: BioMAP Diversity Plus: CASM3C Assay for Monocyte Chemoattractant Protein-1 (MCP1) Biomarker Activity (AID 2283046).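 Further: MCP-1 level quantified by ELISA 24 h after dosing.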 The note with it: primary human coronary artery smooth muscle cells; actives raise or lower the signal.

The nature of experiment [9]: BSK_CASM3C_Proliferation: Cell Proliferation Assessment in the BioMAP Diversity Plus: CASM3C Assay (AID 2283047).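 Further: sulforhodamine B total protein stain as relative cell number at 560 nm; sub-confluent cells exposed 48 h before staining; fitted both ways against DMSO so gain or loss of cell number.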 The conditions noted are these: primary human coronary artery smooth muscle cells.
Read-out in experiment [10]: Monokine induced gamma interferon (MIG), CXCL9 (gene 4283)
The experiment is described as follows: BSK_CASM3C_MIG: BioMAP Diversity Plus: CASM3C Assay for Monokine induced gamma interferon (MIG) Biomarker Activity (AID 2283048).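 Further: MIG protein level measured by ELISA.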 The conditions noted are these: primary human coronary artery smooth muscle cells; actives raise or lower the signal.

Read-out in experiment [11]: serum amyloid A (SAA), SAA1 (gene 6288)
The experiment can be described thus: BSK_CASM3C_SAA: BioMAP Diversity Plus: CASM3C Assay for serum amyloid A (SAA) Biomarker Activity (AID 2283049).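 Further: SAA protein level quantified by ELISA.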 The note with it: primary human coronary artery smooth muscle cells; actives raise or lower the signal.

Experiment [12] can be described thus: BSK_CASM3C_SRB: Viability Assessment in the BioMAP Diversity Plus: CASM3C Assay (AID 2283050).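 Further: cells exposed to compound for 24 h.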 The note with it: primary human coronary artery smooth muscle cells.
Read-out in experiment [13]: Thrombomodulin, THBD (gene 7056)
The experiment can be described thus: BSK_CASM3C_Thrombomodulin: BioMAP Diversity Plus: CASM3C Assay for Thrombomodulin Biomarker Activity (AID 2283051).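 Further: thrombomodulin protein level measured by ELISA 24 h after dosing.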 The note with it: primary human coronary artery smooth muscle cells; actives raise or lower the signal.

Read-out in experiment [14]: Tissue Factor, F3 (gene 2152)
The experiment is described as follows: BSK_CASM3C_TissueFactor: BioMAP Diversity Plus: CASM3C Assay for Tissue Factor Biomarker Activity (AID 2283052).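 Further: cell surface tissue factor protein level read by ELISA.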 The conditions noted are these: primary human coronary artery smooth muscle cells; actives raise or lower the signal.

Read-out in experiment [15]: Interferon-gamma inducible Protein 10 (IP10), CXCL10 (gene 3627)
The experiment is described as follows: BSK_hDFCGF_IP10: BioMAP Diversity Plus: hDFCGF Assay for Interferon-gamma inducible Protein 10 (IP10) Biomarker Activity (AID 2283053). The note with it: primary human foreskin fibroblasts; actives raise or lower the signal. Summed up: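 ELISA read-out of IP-10 (CXCL10) from primary human skin fibroblasts, 24 h after compound addition. Gain or loss of signal versus DMSO baseline, bidirectional curve fitting.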

Read-out in experiment [16]: Urokinase-type plasminogen activator receptor (uPAR), PLAUR (gene 5329)
The experiment is described as follows: BSK_CASM3C_uPAR: BioMAP Diversity Plus: CASM3C Assay for Urokinase-type plasminogen activator receptor (uPAR) Biomarker Activity (AID 2283054).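 Further: cell-surface uPAR protein level quantified by ELISA.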 The note with it: primary human coronary artery smooth muscle cells; actives raise or lower the signal.

Read-out in experiment [17]: Vascular cell adhesion molecule 1 (VCAM1), VCAM1 (gene 7412)
The experiment is described as follows: BSK_CASM3C_VCAM1: BioMAP Diversity Plus: CASM3C Assay for Vascular cell adhesion molecule 1 (VCAM1) Biomarker Activity (AID 2283055).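 Further: VCAM-1 protein level quantified by ELISA on the cells.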 The conditions noted are these: primary human coronary artery smooth muscle cells; actives raise or lower the signal.

Read-out in experiment [18]: Collagen III, COL3A1 (gene 1281)
The experiment is described as follows: BSK_hDFCGF_CollagenIII: BioMAP Diversity Plus: hDFCGF Assay for Collagen III Biomarker Activity (AID 2283056). The note with it: primary human foreskin fibroblasts; actives raise or lower the signal. In a few lines: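 Human foreskin fibroblast primary cultures sampled 24 h after dosing; Collagen III quantified by ELISA. Signal fitted bidirectionally against DMSO baseline.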

Read-out in experiment [19]: Epidermal growth factor receptor (EGFR), EGFR (gene 1956)
The experiment is described as follows: BSK_hDFCGF_EGFR: BioMAP Diversity Plus: hDFCGF Assay for Epidermal growth factor receptor (EGFR) Biomarker Activity (AID 2283057). The conditions noted are these: primary human foreskin fibroblasts; actives raise or lower the signal. Summed up: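 ELISA readout of EGFR on human dermal fibroblasts (primary foreskin cells), 24 h post-dosing; bidirectional curve fit vs DMSO baseline, gain or loss of signal scored.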

Read-out in experiment [20]: Interleukin-8 (IL8), CXCL8 (gene 3576)
The experiment is described as follows: BSK_hDFCGF_IL8: BioMAP Diversity Plus: hDFCGF Assay for Interleukin-8 (IL8) Biomarker Activity (AID 2283058). The conditions noted are these: primary human foreskin fibroblasts; actives raise or lower the signal. In a few lines:
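Primary human foreskin fibroblasts (hDFCGF system) dosed with chemical; IL-8 measured by ELISA 24 hours later. Bidirectional curve fitting relative to DMSO baseline; cytotoxicity tracked in parallel cultures by SRB total protein staining.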

On to `Nc1c(Cl)c(Cl)nc(C(=O)O)c1Cl`, for which the outcome in [1], in experiment [2], in [3], in experiment [4], in experiment [5] and in [6] was inactive. Moreover, the result in experiment [7], in [8], in experiment [9], in experiment [10], in [11] and in experiment [12] was inactive. In addition, the outcome in experiment [13], in experiment [14], in experiment [15], in experiment [16], in [17] and in experiment [18] was inactive. In addition, the result in [19] and in experiment [20] was inactive.

For the molecule `CCOP(=O)(OCC)Oc1nc(Cl)c(Cl)cc1Cl`, the AC50 was 9840 nM (active) in [1], 297 nM (active) in experiment [13], 20000 nM (active) in [15] and 3970 nM (active) in experiment [18]. Besides, the result in [2], in [3], in experiment [4], in experiment [5], in [6] and in experiment [7] was inactive. Also, the outcome in [8], in [9], in [10], in [11], in experiment [12] and in experiment [14] was inactive. The result in [16], in experiment [17], in experiment [19] and in experiment [20] was inactive.

On to `CCSC(=O)N1CCCCCC1`, for which the outcome in [1], in [2], in experiment [3], in [4], in experiment [5] and in experiment [6] was inactive. Also, the outcome in experiment [7], in [8], in experiment [9], in [10], in experiment [11] and in experiment [12] was inactive. For the same molecule, the outcome in [13], in experiment [14], in experiment [15], in experiment [16], in experiment [17] and in experiment [18] was inactive. In addition, the result in experiment [19] and in experiment [20] was inactive.

As to `CC(C)NC(=O)N1CC(=O)N(c2cc(Cl)cc(Cl)c2)C1=O`, the outcome in [1], in experiment [2], in experiment [3], in experiment [4], in [5] and in experiment [6] was inactive. The outcome in experiment [7], in experiment [8], in experiment [9], in experiment [10], in experiment [11] and in experiment [12] was inactive. Further, the outcome in experiment [13], in [14], in experiment [15], in experiment [16], in experiment [17] and in [19] was inactive. In [20], the outcome was inactive. Also, the AC50 in [18] is 702 nM (active).

As for `CCC(C)n1c(=O)[nH]c(C)c(Br)c1=O` (stereo not given), the outcome in experiment [1], in experiment [2], in [3], in [4], in [5] and in [6] was inactive. In addition, the result in experiment [7], in experiment [8], in [9], in [10], in experiment [11] and in experiment [12] was inactive. Moreover, the result in experiment [13], in experiment [14], in experiment [15], in experiment [16], in [17] and in experiment [18] was inactive. Also, the outcome in experiment [19] and in experiment [20] was inactive.

Turning to `C=CCOC(=O)C(C)(C)OC(=O)c1cc(-n2c(=O)cc(C(F)(F)F)n(C)c2=O)ccc1Cl`, the result in experiment [1], in experiment [2], in experiment [3], in experiment [4], in experiment [5] and in experiment [6] was inactive. For the same molecule, the result in experiment [7], in [9], in experiment [10], in experiment [12], in experiment [13] and in experiment [14] was inactive. For the same molecule, the result in experiment [17], in experiment [18] and in experiment [20] was inactive. Further, the concentration at half-maximal activity (AC50) in [8] is 12900 nM (active); in experiment [11], 859 nM (active); in experiment [15], 1200 nM (active); in [16] it was 984 nM (active); in experiment [19], 980 nM (active).
